Laboratory results from PubChem BioAssay AID463173 (ICCB-Longwood Screening Facility, Harvard Medical School, 2010).
Hit rate of the full screen: of about 52,000 compounds, about 4,300 (8.3%) were called active. This excerpt belongs to a sample that is enriched for actives. A number with no mark means an inactive call. Cut-off read from the data, not from the text of the source: active = survival mostly below about 52% (no sharp cut-off); inactive = mostly above about 56%.

These compounds were tested on DeltatarO mutant (assay: S. aureus survival, RN4220 and DeltatarO strains – OD600, teichoic acid synthesis inhibitors, primary screen (AID 463173)). Conditions: S. aureus RN4220 wild type/DeltatarO growth, OD600, 18 h, active compounds read low, screened at 18.75 µg/mL (by protocol).

Row | SMILES | survival
1 | Cn1c(=O)c2sccc2n2c(CCCC(=O)Nc3ccc(Oc4ccc(Cl)cc4)cc3)nnc12 | 24% (active)
2 | COc1cccc2c1Oc1ncccc1N(C(=O)Nc1ccc(F)c(Cl)c1)C2 | 135%
3 | CCOC(=O)c1c(C)[nH]c(CCC(=O)NCc2ccccc2Cl)c1C | 98%
4 | COCCCn1c(SCC(=O)N2CC(=O)Nc3ccccc32)nnc1-c1ccoc1C | 79%
5 | CCC1CCCCN1C(=O)CSc1n[nH]c(-c2ccccc2Cl)n1 (stereo not given) | 102%
6 | Cc1ccc(S(=O)(=O)N2CCNCC2)cc1 | 87%
7 | O=S(=O)(NCc1ccccc1Cl)c1ccc(-c2cnc(C3CC3)o2)cc1 | 101%
8 | COc1ccc(-c2nc(SCC(=O)NCC3CCCO3)c(-c3ccc(C)cc3)[nH]2)cc1OC (stereo not given) | 66%
9 | Nc1nonc1-c1nc2ccccc2n1CC(=O)Nc1ccc(F)cc1 | 169%
10 | CCOc1ccc(-c2cn3c(n2)sc2cc(C(=O)NCCCN(CC)CC)ccc23)cc1 | 15% (active)
11 | COc1ccccc1NC(=O)c1cnn(-c2ccccc2)c1-n1cccc1 | 93%
12 | CCOC(=O)c1cnc2ccc(OC)cc2c1Nc1cccc(C(C)=O)c1 | 9% (active)
13 | CCCNC(=O)c1ccc2c(c1)sc1nc(-c3ccc(C)cc3)cn12 | 89%
14 | CCc1ccc(NC(=O)c2cc(S(=O)(=O)N3CCCCC3)c[nH]2)cc1 | 105%
15 | O=C(Nc1ccccc1[N+](=O)[O-])c1csnn1 | 73%
16 | CCn1c2c(c(=O)n3ncc(C(=O)Nc4ccc(Cl)cc4C)c13)CN(Cc1ccc(OC)cc1)CC2 | 87%
17 | COc1ccc(NC(=O)CCc2c(C)nc3cc(-c4cccc(F)c4)nn3c2C)cc1Cl | 129%
18 | CCN1CCN(c2cc(C)c3cc(NC(=O)c4cc(Cl)ccc4OC)ccc3n2)CC1 | 8% (active)
19 | CCN1C(=O)N(CC)C2NC(=S)NNC21 (stereo not given) | 91%
20 | O=C(OCC1CCCO1)c1ccc2c(c1)N(Cc1ccc(F)cc1)C(=O)c1ccccc1S2(=O)=O (stereo not given) | 101%
21 | COc1cccc(CC(=O)Nc2ccc3nc(Nc4cccc(C(F)(F)F)c4)cc(C)c3c2)c1 | 25% (active)
22 | CCc1cc(C(=O)Nc2c(C)nn(Cc3ccccc3Cl)c2C)no1 | 69%
23 | Cc1ccccc1OCCn1cc(C(=O)c2ccco2)c2ccccc21 | 44%

Row | SMILES | survival
24 | CCCN(C(=O)c1cc2c(s1)-c1ccccc1SC2)c1ccccc1F | 1% (active)
25 | Cc1ccccc1Cc1c(C)nc2nc(SCC(=O)NC(C)c3ccccc3)nn2c1C (stereo not given) | 57% (active)
26 | Cc1nnc2c3ccccc3nc(N3CCN(c4ccccc4)CC3)n12 | 77%
27 | Cc1c(C(=O)OC2CCCC2)[nH]c2c1C(=O)CC(c1ccc(C(C)(C)C)cc1)C2 (stereo not given) | 89%
28 | Cc1ccc(N(CCO)S(=O)(=O)c2ccc(NC3=NS(=O)(=O)c4ccccc43)cc2)cc1 | 96%
29 | COc1ccc(CCNc2nc3c(c(=O)n(C)c(=O)n3C)n2Cc2ccc(F)cc2)cc1OC | 90%
30 | CCOC(=O)c1c(C)oc2nc(C)nc(NCC3CCN(Cc4ccc(C)cc4)CC3)c12 | 91%
31 | CCc1c(CN2CCN(c3cccc(C)c3C)CC2)csc1C | 76%
32 | COc1ccccc1NC(=O)c1oc2ccccc2c1NC(=O)C1CCCCC1 | 43% (active)
33 | CCc1ccc(NC(=O)CSC2=Nc3ccccc3C3=NC(CC(=O)NC4CCCCC4)C(=O)N23)cc1 (stereo not given) | 86%
34 | Cc1ccc(-c2nc(CS(=O)CC(=O)NCc3ccccc3Cl)c(C)o2)cc1 (stereo not given) | 54% (active)
35 | COc1cccc(C(=O)N(Cc2nc(-c3ccc(Cl)cc3)no2)C(C)C)c1OC | 66%
36 | Cc1[nH]c2ccccc2c1C(c1ccccc1)c1cccs1 (stereo not given) | 7% (active)
37 | CCc1ccc(NC(=O)CN2C(=O)c3ccccc3Sc3ccc(C(=O)N4CCCC4)cc32)cc1 | 86%
38 | COc1ccc(C2C=C(c3ccccc3)Nc3nc(NC(=O)/C=C/c4ccc(Cl)cc4)nn32)cc1 (stereo not given) | 53%
39 | O=C(Nc1c2c(nn1-c1ccc(Cl)cc1)CS(=O)(=O)C2)c1cccc(Cl)c1 | 71%
40 | Cc1ccc(CNC(=O)Cn2ncc3c([nH]c4ccc(C)cc43)c2=O)cc1 | 88%
41 | COc1ccccc1NC(=O)c1cc(C2CC2)nc2c1c(C)nn2-c1ccc(C)cc1 | 98%
42 | CCOC(=O)c1cnc2ccc(Cl)cc2c1Nc1ccc(N2CCOCC2)cc1 | 0% (active)
43 | CCC(C)NC(=O)Cn1c(=O)n(CCCC(=O)NCc2ccc(C)cc2)c(=O)c2ccccc21 (stereo not given) | 94%
44 | COCCNC(=O)CCn1nc(-c2ccc(Cl)cc2)c2ccccc2c1=O | 77%
45 | Cc1ccc(NC(=O)CC(c2ccc(F)cc2)N2Cc3ccccc3C2=O)cc1C (stereo not given) | 74%
46 | O=C(Nc1nnc(S(=O)(=O)N2CCCc3ccccc32)s1)c1ccccc1Br | 17% (active)

Row | SMILES | survival
47 | Cc1ccc(C(=O)N2CC(=O)Nc3ccc(Br)cc3C2c2ccc(F)cc2)cc1C (stereo not given) | 66%
48 | Cc1oc(-c2ccc(C(=O)Nc3ccccc3F)cc2)nc1COc1ccccc1 | 94%
49 | Cc1ccccc1Cn1c(=O)n(CC2CCC(C(=O)N3CCC(C)CC3)CC2)c(=O)c2sccc21 (stereo not given) | 73%
50 | O=C(Nc1c2c(nn1-c1ccc(Cl)cc1)CS(=O)(=O)C2)c1ccc(Br)cc1 | 52% (active)
51 | Cn1c(=O)c2ccccc2n2c(CCC(=O)N3CCN(c4cccc(Cl)c4)CC3)nnc12 | 82%
52 | O=C(Nc1ccc(Br)cc1)c1cc(-c2cccs2)nc2ccccc12 | 83%
53 | Cc1ccc(Cl)cc1N1CCN(C(=O)CCn2c(=O)c3cccn3c3cccnc32)CC1 | 39% (active)
54 | CN1CC(=O)N(CC(=O)Nc2ccc(Cl)c(C(F)(F)F)c2)c2ccccc2C1=O | 85%
55 | COC(=O)C(C)(C)Sc1nnc2c(n1)[nH]c1c(C)cc(C)cc12 | 55%
56 | Cn1c(=O)c2c(nc(NCc3ccccc3)n2Cc2ccccc2Cl)n(C)c1=O | 58%
57 | Cc1cc(C)c2c(=O)c3c(oc2c1)C(=O)N(Cc1ccco1)C3c1ccc(F)cc1 (stereo not given) | 53%
58 | C=CCNCc1cccn1-c1ccccc1 | 76%
59 | COc1ccc(NC(=O)CC2Nc3ccccc3NC2=O)cc1 (stereo not given) | 61% (active)
60 | CCn1cc2c(n1)-c1c(oc(C(=O)Nc3cccc(C)c3C)c1C)CC2 | 95%
61 | Fc1ccc(Nc2ncnc3c2nc2n3CCCCC2)c(F)c1 | 55%
62 | O=C(NCc1ccccc1)c1ccc2c(c1)N(Cc1cccc(Cl)c1)C(=O)c1ccccc1S2(=O)=O | 93%
63 | CCOC(=O)c1ccc(NS(=O)(=O)c2cn(C)c(C)n2)cc1 | 69%
64 | CCCOc1cccc(C2c3c(oc4ccc(F)cc4c3=O)C(=O)N2CCc2ccc(OC)cc2)c1 (stereo not given) | 92%
65 | Cc1ccc(C)c(NC(=O)CSc2ncc3c(n2)-c2ccc(Cl)cc2N(C)S3(=O)=O)c1 | 74%
66 | Cc1ccc(CNC(=O)c2cc(-c3ccc(C)c(C)c3)nc3ccccc23)cc1 | 74%
67 | CCC1CCCCN1CCCNC(=O)c1cc2c(Cl)nc3ccccc3c2s1 (stereo not given) | 101%
68 | CCOc1ccc(NC(=O)CNS(=O)(=O)c2ccc(Br)s2)cc1 | 49%
69 | COc1cc(CNC(=O)c2cnc3c(-c4cccc(C)c4)c(C)nn3c2C)cc(OC)c1OC | 68%

Row | SMILES | survival
70 | Cc1ccc2sc(N(Cc3cccnc3)C(=O)CCS(=O)(=O)c3ccccc3)nc2c1C | 6% (active)
71 | O=c1oc2cc(O)ccc2cc1-c1nnc(Nc2ccccc2F)s1 | 59%
72 | CCCOc1ccc(C2C(=O)N(C3CCCCCC3)CC(=O)N2CCC)cc1OC (stereo not given) | -4% (active)
73 | COc1ccccc1C(=O)Nc1cc2c(cc1N1CCOCC1)n(C)c(=O)n2C | 136%
74 | COc1ccc(-c2cc(C(=O)NCc3ccc(F)cc3)no2)cc1 | 178%
75 | O=[N+]([O-])c1cc(-c2nc(-c3ccccc3)no2)ccc1N1CCCC1 | 63%
76 | CC(C)CCNC(=O)C(=O)Nc1c2c(nn1-c1ccc(Cl)cc1)CSC2 | 86%
77 | CC1=C(C(=O)NCc2cccc(F)c2)C2(CCCCC2)OC1=O | 37% (active)
78 | CC(=O)c1ccc(N2CCN(S(=O)(=O)c3ccc4c(c3)C(C)(C)C(=O)N4)CC2)cc1 | 64%
79 | Nc1nnc2c(Nc3ccccc3)nc3nonc3n12 | 86%
80 | CCOC(=O)/C=C(\C)Nc1cc(-c2ccc(Cl)cc2)[nH]n1 | 68%
81 | O=C(NCCc1ccccc1)c1ccc(CSc2nc3ccncc3n2Cc2ccccc2)cc1 | 73%
82 | CCOC(=O)C1CCN(C(c2cccc(F)c2)c2c(O)cc(C)n(CCOC)c2=O)CC1 (stereo not given) | 135%
83 | COCCNc1nc2c(c(=O)n(C)c(=O)n2C)n1Cc1c(F)cccc1Cl | 57%
84 | O=C(CSc1nnc2scc(-c3ccccc3)n12)Nc1ccc(Cl)cc1 | 56%
85 | CCc1nnc(SCc2cccc(Cl)c2)c2cc3sccc3n12 | -2% (active)
86 | CCCn1c2ccccc2c2cnn(CC(=O)NCCCN3CCCCC3)c(=O)c21 | 94%
87 | CCn1c(CNC(=O)C(OC)c2ccccc2)nnc1SC (stereo not given) | 87%
88 | CCOC(=O)C1=C(CS(=O)(=O)c2ccc(Br)cc2)NC(=O)NC1c1ccccc1 (stereo not given) | 80%
89 | Cc1ccccc1N(C)C(=O)c1noc2c1COc1ccccc1-2 | 72%
90 | O=C(NC1CCCC1)c1ccc2c(=O)n(Cc3ccccc3)c(SCc3cccc([N+](=O)[O-])c3)nc2c1 | 106%
